# Laboratory results from PubChem BioAssay (NCI).
# The panel holds about 83,000 compounds, 20% with a hit somewhere; the sample as a whole holds those more often.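 Testing used 96-well plates and a 48-hour single-concentration exposure. Example: -40 means 40% of the starting cells died.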 Values without a mark were called inactive. The source made the active and inactive calls. Rule for the calls: active = growth percent below 10; inactive = the rest.
# How the values were obtained:
# Experiment in all cases: NCI-60 one-dose screen, 48 h (100 = growth as untreated, 0 = no growth, -100 = all killed)
# Conditions in all cases: 10 µM unless noted
# [1] = system: DU-145 prostate
# [2] = system: K-562 leukemia
# [3] = system: MALME-3M melanoma
# [4] = system: MDA-MB-231 breast
# [5] = system: RXF 393 renal
# [6] = system: SF-268 CNS
# [7] = system: SF-295 CNS
# [8] = system: SF-539 CNS
# [9] = system: UACC-257 melanoma
# [10] = system: M14 melanoma
# [11] = system: HCT-15 colon
# [12] = system: HT29 colon
# [13] = system: SNB-75 CNS
# [14] = system: SNB-19 CNS
# [15] = system: U251 CNS
# [16] = system: PC-3 prostate
# [17] = system: SK-MEL-5 melanoma
# [18] = system: UACC-62 melanoma
# [19] = system: LOX IMVI melanoma
# [20] = system: SK-MEL-28 melanoma
Structure (SMILES),growth [1],growth [2],growth [3],growth [4],growth [5],growth [6],growth [7],growth [8],growth [9],growth [10],growth [11],growth [12],growth [13],growth [14],growth [15],growth [16],growth [17],growth [18],growth [19],growth [20]
CCN(CC)S(=O)(=O)c1ccc(S(=O)(=O)N2CCC[C@@H](C(=O)N3CCN(C(=O)OC(C)(C)C)CC3)C2)cc1,61.2%,35%,93.7%,77.7%,74.4%,73.1%,55.8%,77.7%,49.9%,77.9%,91.8%,91.5%,48.7%,68.8%,81.6%,77.5%,18.2%,62.4%,58%,97.6%
Cc1ccc(C(=O)c2ccc(CC(=O)N/N=C/c3ccc(O)cc3O)n2C)cc1,51.3%,45%,48.6%,51.4%,49.7%,37.3%,47.2%,44.4%,68.3%,28.8%,16.8%,64%,31.1%,49.4%,37.6%,61.1%,39.3%,29.8%,18.8%,46.4%
CCCCCn1sc(=O)n(Cc2ccc(CNC(=O)OCc3ccc4c(Cl)cc(Cl)c(O)c4n3)cc2)c1=O,63.9%,45.8%,70.4%,75.6%,32.5%,66.6%,35.1%,77.1%,87.9%,58.8%,17.1%,110%,82.1%,48.6%,39.7%,61.1%,48.7%,40.4%,–,56%
O=C(O)c1cccc(N/C=C/C(=O)c2cc3cc(Br)ccc3oc2=O)c1,108%,119%,104%,93.6%,107%,90.4%,104%,96%,99.2%,94.2%,93.2%,108%,83.7%,94%,96.9%,93.8%,97.7%,94.2%,–,104%
CCn1cc(C(=O)N/N=C/c2ccc(Br)cc2)c(=O)c2cc(F)c(N3CCNC(C)C3)c(F)c21 (centres undefined),31.4%,-12.6% (active),58.7%,54.8%,61.3%,62.6%,74.5%,71.4%,104%,42.7%,-18.9% (active),-31.7% (active),85.6%,54.5%,1.38% (active),68.3%,82.4%,101%,–,91.2%
FC(F)(F)c1[nH]ncc1-c1nc2c(N3CCCCC3)cc3[nH]ncc3c2c2c1CCCC2,10.2%,14.1%,0.904% (active),3.41% (active),-92% (active),-11.7% (active),7.04% (active),-72.2% (active),0.68% (active),2% (active),5.17% (active),1.21% (active),-73.8% (active),7.25% (active),3.57% (active),0.448% (active),-68.2% (active),-49.9% (active),-68.9% (active),-6.99% (active)
O=C(Nc1nc(C(=O)N2CCN(C(c3ccccc3)c3ccccc3)CC2)cs1)c1ccc(NC2CCCCC2)c([N+](=O)[O-])c1,98.9%,83.9%,89.4%,70.5%,85%,86.3%,69.9%,93.3%,89.4%,77.8%,96.9%,86.1%,86.1%,85.9%,83.5%,76.1%,60.6%,67.1%,91.5%,100%
O=C(OC[C@@H]1CO1)c1cccc2c(=O)c3ccccc3[nH]c12,-20.8% (active),4.46% (active),-89.9% (active),-28.1% (active),-56.9% (active),-31.3% (active),-8.88% (active),-38.6% (active),-30.8% (active),-65.8% (active),-5.09% (active),-7.33% (active),-88.2% (active),-7.9% (active),-15.7% (active),-21.1% (active),-90.9% (active),-89.2% (active),–,-62.6% (active)
COc1ccc(-c2ccc(-c3ccc(C(=N)N)cn3)s2)cc1,64.2%,0.33% (active),102%,87.7%,97.8%,99%,104%,94.3%,102%,101%,19.9%,16.1%,105%,88.6%,15.3%,65.5%,85%,101%,–,109%
O=C(CCC(=O)c1nc2ncccc2[nH]1)NN1C(=O)CSC1c1ccc(Cl)cc1 (centres undefined),103%,98.2%,93%,98%,103%,91.2%,108%,103%,105%,98%,102%,95.5%,84.7%,94.2%,95.2%,94.3%,104%,90.3%,91.4%,109%
Cc1ccc(-c2csc(NC(=O)N3CCN(c4cc5c(cc4F)c(=O)c(C(=O)O)cn5C4CC4)CC3)n2)cc1,16.3%,17.1%,-3.8% (active),17.5%,26.6%,24.3%,4.88% (active),26.7%,-4.73% (active),20%,9.36% (active),4.65% (active),31.5%,26.9%,15.4%,7.37% (active),-75.2% (active),3.86% (active),2.73% (active),35%
CCn1c2ccc(O)cc2c2c(C)c3c[n+](C(C)C)ccc3c(C)c21,29.6%,41%,-6.64% (active),45.4%,53.4%,14%,60.5%,38.7%,37%,36.5%,67.7%,54.8%,49.8%,7.71% (active),13.5%,61%,57.1%,15.1%,30.9%,22.8%
CCOC(=O)c1ccc2c(c1)c1c(C)c3ccncc3c(C)c1n2C,2.93% (active),7.07% (active),-40.9% (active),2.92% (active),-62.3% (active),-7.28% (active),1.65% (active),-0.581% (active),-25.9% (active),-57.2% (active),0.188% (active),3.66% (active),2.3% (active),8.59% (active),0.292% (active),10.8%,-59.7% (active),-64.4% (active),-19.1% (active),-28.3% (active)
CN(C)c1ccc(/C=C2/C=C(c3ccccc3)OC2=O)cc1,101%,46.9%,96.2%,109%,89.5%,101%,79.4%,102%,89.2%,86.1%,91.7%,94.7%,102%,107%,108%,96.9%,87%,92.6%,98.8%,105%
Cc1cc2oc(=O)cc(CP(=O)(O)O)c2cc1O,103%,107%,85.8%,97.4%,103%,96.6%,100%,96.8%,94.5%,103%,96%,106%,75.3%,93.6%,98.5%,94.9%,99.2%,90.7%,–,98.4%
COc1ccc(C/C(C)=C(/c2ccc(OCCN3CCCCCC3)cc2)c2ccc(OC(=O)NCc3ccccc3)cc2)cc1,95.6%,28%,95.2%,83.9%,84%,88.4%,98.2%,96.7%,94.7%,95.6%,60.6%,13.4%,90.7%,87.4%,71.8%,71.8%,91.2%,88.8%,52.3%,98.3%
